The structures appear in SMILES notation. About 83,000 compounds went through this panel and 20% of them were active in at least one assay; those are over-represented in the sample as a whole.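 Percent growth is the endpoint: 0 to 100 indicates growth inhibition (40 means 60% inhibition), 0 means no net growth, and negative values indicate cell death.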 Calls of active or inactive are those of the source.

For this assay, the system named is BT-549 breast. Description: NCI-60 one-dose screen, 48 h (100 = growth as untreated, 0 = no growth, -100 = all killed). Particulars: 10 µM unless noted. As for the experimental part:
Growth inhibition of the BT-549 human tumor cell line is measured as a screen for anti-cancer activity. Cells are grown in 96 well plates and exposed to the test compound for 48 hours. Compounds are tested at a single concentration, which is 10^-5 M for most compounds. The reported endpoint is percent growth (GI% or GIPRCNT), where numbers from 0 - 100% represent growth inhibition, and numbers from -100% - 0 represent cell death. For example, a value of 40 represents 60% growth inhibition. A value of 0 means no net growth occurred over the course of the experiment. A value of -40 indicates 40% of cells at the beginning of the experiment died by the end of the experiment. A value of -100 means all cells are dead at the end of the experiment.
NCI-60 Human Tumor Cell Lines Screen was performed using the standard one-dose NCI protocol, which is described in more detail at https://dtp.cancer.gov/discovery_development/nci-60/default.htm.
Compounds with GIPRCNT values below 10 were considered active. Activity score was based on GIPRCNT using the following formula: […]
Score is 0 for GIPRCNT values of 100 or above, 50 for GIPRCNT values of 0, and 100 for GIPRCNT values of -100.
For the compound `CC/C=C\C[C@H]1CC=C2C(=O)C=C[C@@H]2CC=CCCCC(=O)O[C@@H](CCCCC)CC=C2C(=O)C=C[C@@H]2CC=CCCCC(=O)O[C@@H](CCCCC)CC=C2C(=O)C=C[C@@H]2CC=CCCCC(=O)O[C@@H](CCCCC)CC=C2C(=O)C=C[C@@H]2CC=CCCCC(=O)O1`, the growth was -17.3% [7.9 µM] (active).

In the case of `Cc1ccc(S(=O)(=O)Nc2ccc(-c3cc(-c4cccc(F)c4)c(C#N)c(=O)[nH]3)cc2)cc1`, the growth was 74.7% (inactive).

Turning to `O=C1/C(=C\c2ccc(Br)o2)SC(=S)N1CCc1ccc(O)cc1`, the growth is 76.4% (inactive).

For the compound `CC(=O)c1c(C)[nH]c(-c2nc3ccc(N4CCN(C)CC4)cc3[nH]2)c1-c1ccc(N(C)C)cc1`, the growth is 51.6% (inactive).

Take `CN(C)c1ccc(N=C2C=CC(=O)C=C2)cc1`: the growth was 31.3% (inactive).

As for `C=C(C)[C@@H]1CC[C@]2(CN)CC[C@]3(C)[C@H](CC[C@@H]4[C@@](C)(CCCN)[C@H](C(=C)C)CC[C@]43C)[C@@H]12`, the growth was 92.1% (inactive).

Take `C=C(C)[C@@H]1CC[C@]2(C)CC[C@]3(C)[C@H](CC[C@@H]4[C@@]5(C)CCCNC(C)(C)[C@@H]5CC[C@]43C)[C@@H]12`: the growth was 101% (inactive).

For `Cn1cc(-c2csc(-c3cn(CCCN4CCCCC4)c4ccccc34)n2)c2cccnc21`, the growth is 72.7% (inactive).

Turning to `COc1ccc(C2c3ccccc3NC(=O)N2C2CCN(C)CC2)c(OC)c1` (stereo not given), the growth was 107% (inactive).

Turning to `COc1cc2[nH]c(C(=O)c3cc(OC)c(OC)c(OC)c3)c(N)c2cc1C#CC1CC1`, the growth was 53.4% (inactive).

In the case of `COc1cc(-c2nc(-c3ccccc3)c(-c3ccccc3)[nH]2)cc(OC)c1O`, the growth is 11.5% (inactive).

As for `CN1CCN(c2nc(-c3csc(-c4cccs4)n3)cc3ccccc23)CC1`, the growth was 70.4% (inactive).

Turning to `O=S(=O)(NCCNc1cc(-c2cn(-c3ccccc3)nc2-c2cccc(O)c2)ccn1)c1ccccc1`, the growth is 67.8% (inactive).

`N#Cc1c(-c2ccc(O)cc2)c2c(N)nn(-c3ccccc3)c2[nH]c1=O`: the growth was 111% (inactive).

Consider `O=C1C(=O)c2ccccc2C(O)=C1CCCc1ccc(C2CCCCC2)cc1`, for which the growth was 52.6% (inactive).

On to `CC(C)=CCC/C(C)=C/CC/C(C)=C/CC/C(C)=C/CSC[C@H](NC(=O)CCCCCN1CCN(C)CC1)C(=O)NC1CCCCC1`, for which the growth is 102% (inactive).

For `Cc1cc(C=O)c(C)c2c1[nH]c1ccccc12`, the growth is 89% (inactive).

Consider `COC(=O)[C@@H]1[C@H]2C[C@H]3c4[nH]c5cc(OC)ccc5c4CCN3C[C@@H]2C[C@H](OC(=O)/C=C/c2ccnc(OC)c2)[C@H]1OC`, for which the growth is 81.2% (inactive).

Consider `COCCNC1=C(Cl)C(=O)c2ccccc2C1=O`, for which the growth is 98.2% (inactive).

Turning to `COc1cccc(-c2nn(-c3ccccc3)cc2-c2ccnc(NCCNS(=O)(=O)c3ccccc3)c2)c1`, the growth was 36.5% (inactive).

Turning to `COc1cccc(-c2nn(-c3ccccc3)cc2-c2ccnc(NCCCNS(=O)(=O)c3ccc(Cl)cc3)c2)c1`, the growth was 58.1% (inactive).

Take `COC(=O)[C@]12CC[C@@H](C)[C@H](C)[C@@H]1C1=CC[C@@H]3[C@@]4(C)C[C@@H](O)OC[C@](C)(C=O)C4C(=O)C[C@@]3(C)[C@]1(C)CC2` (stereo not given in full): the growth was -10.1% (active).

For the compound `Cc1cc(N2CCN(C)CC2)nc(N(CCNc2ccnc3cc(Cl)ccc23)Cc2ccco2)n1`, the growth is 31.1% (inactive).

Regarding `Cc1cc(N(CCCNc2ccnc3cc(Cl)ccc23)Cc2ccco2)nc(Cl)n1`, the growth is 35.2% (inactive).

In the case of `COc1cnc2c(c1)C(=O)c1c-2n(CCCNCCN2CCOCC2)c(=O)c2cc([N+](=O)[O-])ccc12`, the growth was 13.4% (inactive).

Regarding `O=C1CNCCN1`, the growth is 100% (inactive).

Regarding `CN(C)CCCCC(C(=O)CBr)(c1ccccc1)c1ccccc1`, the growth was 24.3% (inactive).

As for `COc1ccc2nc(-c3c(-c4ccccc4)nc4ncccn34)[nH]c2c1`, the growth was 110% (inactive).

For the compound `COc1cccc(-c2nn(-c3ccccc3)cc2-c2ccnc(NCCNS(=O)(=O)c3ccc(Cl)cc3)c2)c1`, the growth was 41.9% (inactive).

For the compound `C=C1C(=O)O[C@H]2[C@H]1CC/C(Cn1cc(-c3ccc(F)cc3)nn1)=C\CC[C@@]1(C)O[C@@H]21`, the growth is 43.5% (inactive).

Regarding `Cc1cc(Nc2ccc(F)cc2)nc(N2CCN(c3ccnc4cc(Cl)ccc34)CC2)n1`, the growth was 47.5% (inactive).

For the compound `CC(C)=CCC/C(C)=C/CC/C(C)=C/CSC[C@H](NC(=O)CCCCCN1CCN(C)CC1)C(=O)NC1CCCCCC1`, the growth was 90.5% (inactive).

For `COC(=O)C(Cc1ccccc1)n1cc(COc2nc(Cl)nc(Nc3ccc(Cl)cc3)n2)nn1` (stereo not given), the growth was 99.6% (inactive).

`Cc1cc(Cl)nc(N(CCNc2ccnc3cc(Cl)ccc23)Cc2ccco2)n1`: the growth is 54.7% (inactive).

`CCC(CC)C(=O)OC(C)COc1ccc(C(C)(C)C)cc1` (stereo not given): the growth was 109% (inactive).

In the case of `C=C(C)[C@@H]1CC[C@]2(C)[C@H](CC[C@@H]3[C@H]4[C@H]5OC[C@@]4(CCC5(C)C)CC[C@]32C)[C@@]1(C)CCCN`, the growth was 93.8% (inactive).

In the case of `COc1ccc(NC(=O)c2ccc3c(c2)nc(-c2cc4ccccc4[nH]c2=O)n3-c2cc(C(C)(C)C)[nH]n2)cc1`, the growth was 84.5% (inactive).

Turning to `N#CC1=C(N)Oc2c(sc3c(F)cccc23)C1c1ccc(Cl)cc1` (stereo not given), the growth is 19.4% (inactive).

For `C#CCN=C[C@]12CC[C@@H](C(=C)C)[C@@H]1[C@H]1CC[C@@H]3[C@@]4(C)CCC(=O)C(C)(C)[C@@H]4CC[C@@]3(C)[C@]1(C)CC2`, the growth was 48.3% (inactive).

As to `COc1ccc2c(c1)c1nc3cc(C)c(C)cc3nc1n2CCN(C)C`, the growth was 56% (inactive).

For the origin of these results see PubChem BioAssay (NCI).
